Bioassay records from PubChem.
Compounds with a hit are over-represented: about 2.4% of the library has one in this group of screens.
Cruzain noTriton = cruzain (T. cruzi) inhibition without detergent; 200,000 compounds, 2.3% hits; Potency, µM, without a hit: max response, negative = inhibition, usual class: inhibitors; purified cruzain, Z-FR-AMC fluorescence, no detergent; P25779; AID 1476;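 note: plate controls were enzyme without inhibitor for no effect and buffer without enzyme for full effect; nearly all actives have a fitted effect of over 40% in size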
Target sequence (P25779 123-467 limits assumed): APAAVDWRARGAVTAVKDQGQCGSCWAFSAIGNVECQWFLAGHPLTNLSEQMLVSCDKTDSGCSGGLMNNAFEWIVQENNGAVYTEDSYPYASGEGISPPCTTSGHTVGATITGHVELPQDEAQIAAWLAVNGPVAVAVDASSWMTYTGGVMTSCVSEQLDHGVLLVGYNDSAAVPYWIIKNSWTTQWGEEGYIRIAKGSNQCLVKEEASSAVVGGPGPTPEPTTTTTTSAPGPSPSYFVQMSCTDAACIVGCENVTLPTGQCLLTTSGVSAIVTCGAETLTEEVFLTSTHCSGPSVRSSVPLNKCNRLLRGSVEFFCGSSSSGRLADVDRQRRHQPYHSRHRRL
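Purified cruzain at 1.5 nM, pre-incubated 15 min with compound at room temperature in 100 mM sodium acetate pH 5.5, 5 mM DTT, 0.00005% Triton X-100. Reaction started with 2 uM Z-FR-AMC; AMC fluorescence increase over 60 s gives rate.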
Cruzain Triton = blocks cruzain activity in presence of Triton detergent | Potency, µM, for the others: max response, negative = inhibition, actives largely listed as inhibitors | purified cruzain, Z-FR-AMC fluorescence, 0.01% Triton | 200,000 compounds, 0.43% hits;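 note: plate controls were neutral wells for no effect and buffer without enzyme for full effect; nearly all actives have a fitted effect of over 40% in size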
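Enzyme 1.5 nM, Z-FR-AMC 2 uM, NaOAc 100 mM pH 5.5, DTT 5 mM, Triton X-100 0.01%; 15 min RT compound preincubation; kinetic ex360/em450, 60 s delta.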
Starred values were filed as active, the others as inactive; ? = inconclusive. Calls come from the whole dose curve; as a rule, active = well fitted curve in the direction sought with a large enough effect; inconclusive = small, poorly fitted or top-dose-only effect, or another doubt; inactive = no such curve, though single readings can be large; an effect the other way counts as inactive or inconclusive. Potency is the fitted concentration of half-maximal effect.

SMILES	Cruzain noTriton	Cruzain Triton
N#Cc1ccccc1-c1ccc2ncnc(NCc3cccs3)c2c1	-8%	-13%
CCNc1cc(N2CCN(S(=O)(=O)c3ccc4c(c3)CCCC4)CC2)ccc1[N+](=O)[O-]	5µM*	-2%
COC(=O)C1(CC(C)C)C=C2C(=C(c3ccccc3)C(=O)C2C)CN1 (stereo not drawn)	-2%	-4%
CCOc1ccccc1C(=O)NCC(=O)OCC(=O)NCCc1ccc(S(N)(=O)=O)cc1	16µM*	25µM*
Cc1cc(C)cc(NC(=O)CSc2nc3c(oc4ccccc43)c(=O)n2-c2ccccc2F)c1	20µM*	-1%
Cc1cc(=O)oc2c(N)c(O)ccc12	-16%	2%
COc1ccc(/C=C/c2nc(C#N)c(N3CCCCCC3)o2)cc1OC	?	-4%
Cc1ccc(Cc2cnc(NC(=O)c3ccco3)s2)cc1	-9%	-1%
O=C(c1cccc([N+](=O)[O-])c1)N1CCN(c2ccc(Nc3ccccc3)nn2)CC1	-12%	-6%
O=C1N/C(=N/N=C/c2ccccc2)SC1(c1ccccc1)c1ccccc1	4µM*	1%
c1ccc(C2=Nn3c(nnc3-c3cc(-c4ccccc4)n[nH]3)SC2)cc1	-6%	-7%
CC(Sc1nnc(Nc2ccccc2)s1)C(=O)NC1CCCc2ccccc21 (stereo not drawn)	-12%	-10%
O=C(O)CCC(=O)NNC(=O)CCCOc1ccc(Cl)cc1Cl	-9%	2%
COc1ccc(C(C(=O)NC2CCCCC2)N(C(=O)c2sc(C)nc2C)c2ccccc2)cc1 (stereo not drawn)	1%	-2%
CCOC(=O)c1c(-c2ccccc2)oc2ccc(OCc3ccc(C)cc3)cc12	10%	-1%
COC(=O)c1c(C)nn(-c2ccc(F)cc2)c1-n1cccc1	0%	-3%
O=C(/C=C/c1ccc2c(c1)OCO2)Nc1nc2ccccc2s1	-11%	-1%
COc1ccc(S(=O)(=O)N=C2C=C(C)C(=O)C(C)=C2)cc1	13µM*	-3%
O=C1/C(=C\c2ccco2)SC(=S)N1Cc1ccccc1	-16%	-29%
O=C1C2C(C(=O)N1/N=C/c1ccc(N3CCCCC3)o1)C1C=CC2C12CC2 (stereo not drawn)	-7%	-3%
C/C(=N\NC(=O)c1cc(Cl)ccc1O)c1ccc(Br)s1	10µM*	-6%
O=C(CN1C=NS(=O)(=O)c2ccccc21)Nc1ccc(F)cc1	7%	2%
COc1ccc2c(c1)Cc1sc(NC(=O)c3cccc(Br)c3)nc1-2	?	-2%
COc1ccc2[nH]cc(CCNc3ncnc4ccc(-c5c(C)noc5C)cc34)c2c1	-13%	-1%
COc1ccc(CC(=O)NC2CC(=O)N(c3ccc4c(c3)OCCO4)C2)cc1 (stereo not drawn)	-5%	-2%
SMILES	Cruzain noTriton	Cruzain Triton
C(=N\c1nccs1)/Nc1nccs1	-2%	-1%
CC(C)N(C#N)c1nc(N2CCOCC2)nc(N2CCOCC2)n1	-5%	2%
CCOc1cc(/C=N/NC(=O)CSc2nnc(C)s2)ccc1OCc1ccccc1Cl	14%	-2%
Cc1ccc(NC(=O)CN2C(=O)CCn3nc(-c4cccn4C)cc32)c(Cl)c1	?	-3%
COCCNC(=O)C(OC(=O)c1cccs1)c1ccccc1 (stereo not drawn)	12%	8%
Oc1[nH]c(=S)sc1/C=C1\C(c2ccccc2)=Nc2ccccc21	25µM*	-9%
O=C(Nc1ccc(Cl)c(Cl)c1)Nc1nc(-c2ccccc2)cs1	10µM*	-2%
O=C(CCN1CCc2ccccc2C(c2ccccc2)C1)c1ccc2c(c1)OCCO2 (stereo not drawn)	16µM*	28µM*
CC(C)(C)OC(=O)N1CCC(c2c(C(=O)N3CCN(c4ccccn4)CC3)cnn2-c2ccccc2Cl)CC1	?	-4%
O=C1c2cccc3cccc(c23)C(=O)N1c1ccc2ncccc2c1	?	18µM*
CCN1C(=O)/C(=C/C=C2/Sc3ccc4ccccc4c3N2CCO)SC1=S	-21%	-3%
CCCCN1C(=O)c2[nH]nc(-c3ccccc3O)c2C1c1ccc(C(C)(C)C)cc1 (stereo not drawn)	?	-9%
COC(=O)c1ccc(-c2ncc(-c3cccc4ccccc34)o2)cc1	?	20µM*
CC(C)Cc1nn2c(=O)cc(COC(=O)c3cccc(NC(=O)CCc4ccccc4)c3)nc2s1	-12%	-3%
COc1c2c(cc3c1C(CC(O)C(C)C)N(C)CC3)OCO2 (stereo not drawn)	8%	3%
Cc1cc(S(=O)(=O)NCc2ccccc2)ccc1OCC(=O)Nc1cccc([N+](=O)[O-])c1	25µM*	-5%
O=C1CCCC2=C1C(c1ccco1)Nc1ccc3ccccc3c12 (stereo not drawn)	-11%	-21%
CN(C)c1ccc(N=Cc2nc(-c3ccccc3)oc2OC(=O)c2cccc(Cl)c2)cc1	20µM*	-23%
CC(C)c1ccc2oc(-c3cc(NC(=O)c4cccnc4)ccc3Cl)nc2c1	?	-10%
